# HMGR II inh: inhibitors of class II HMG-CoA reductase from Enterococcus faecalis; purified E. faecalis HMGR, NADPH absorbance 340 nm kinetic; inhibition, % at 10 µM; 190,000 tested, 0.41% active; AID 1066;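 active = inhibition above a set limit, the median over all tested compounds plus 3 SD, cut at about 9.5% in these data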;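 also: enzyme runs in reverse so mevalonate oxidation gives rising NADPH absorbance; 0% = complete reaction with DMSO and 100% = background rate lacking mevalonate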
# PHOSPHO1 inh: PHOSPHO1 (human) inhibition; Q8TCT1; recombinant PHOSPHO1, absorbance phosphatase assay; inhibition, % at 13.3 µM; 290,000 tested, 1.1% active; AID 1565; in the data active = inhibition above about 60%
# eIF4H inh: inhibitors of RNA binding by human eIF4H; eIF4H fluorescence polarization binding assay; Q15056; inhibition, % at 35 µM; 290,000 tested, 0.94% active;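 also: calls also rest on retests at 20 µM and on dose response follow-up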
# PABP1 MLLE inh: inhibitors of microRNA-mediated deadenylation, human PABP1 MLLE binding; P11940; 360,000 tested, 0.36% active; inhibition, % at 20 µM; GST-MLLE / FITC-PAM2 fluorescence polarization; in the data active = inhibition above about 35%, passing the limit was not always enough;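 also: plate controls were DMSO wells with GST-MLLE for no effect and wells lacking GST-MLLE protein for full effect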
# Target sequence (P11940 whole entry, looked up): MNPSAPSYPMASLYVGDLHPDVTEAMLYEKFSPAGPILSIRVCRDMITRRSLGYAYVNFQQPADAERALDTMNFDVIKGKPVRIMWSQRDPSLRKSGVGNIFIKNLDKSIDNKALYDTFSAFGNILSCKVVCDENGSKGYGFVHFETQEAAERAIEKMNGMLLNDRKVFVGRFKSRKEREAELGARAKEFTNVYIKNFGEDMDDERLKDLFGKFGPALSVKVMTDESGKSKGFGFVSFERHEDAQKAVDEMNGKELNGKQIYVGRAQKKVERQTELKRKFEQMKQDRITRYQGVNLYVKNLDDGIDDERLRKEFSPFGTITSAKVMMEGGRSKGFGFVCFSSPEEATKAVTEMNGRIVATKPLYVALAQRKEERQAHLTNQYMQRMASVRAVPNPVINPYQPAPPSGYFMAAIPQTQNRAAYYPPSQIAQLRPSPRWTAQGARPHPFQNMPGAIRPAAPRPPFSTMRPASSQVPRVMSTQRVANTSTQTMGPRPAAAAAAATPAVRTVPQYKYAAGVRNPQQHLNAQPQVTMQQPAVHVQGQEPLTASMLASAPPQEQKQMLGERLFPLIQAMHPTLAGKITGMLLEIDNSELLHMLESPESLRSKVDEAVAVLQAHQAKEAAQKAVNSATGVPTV
# PABP polyA inh: blocks human PABP binding to poly(A) RNA; calls only at 35 µM; P11940; AID 2014; 290,000 tested, 1% active; fluorescence polarization;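 also: calls also rest on retests at 20 µM and on dose response follow-up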
# * hit, by the source's call; i = inactive; ? = inconclusive; / = not tested or not shown; + = active, no number. Only some compounds are listed: those with a hit (about 2.4% of all), similar ones and a draw of the others. Unless noted, no rule for the calls is given here.
SMILES,HMGR II inh,PHOSPHO1 inh,eIF4H inh,PABP1 MLLE inh,PABP polyA inh
O=S(=O)(NC(=S)NC1CCCCC1)c1ccc(Cl)cc1,-5.7,36.8,0.0,27.0,i
Cc1cc(C=O)c(C)n1-c1ccc(N2CCOCC2)c([N+](=O)[O-])c1,-9.0,16.1,82.1*,20.9,+
Cc1ccc(NC(=S)N(CCCN(C)C)Cc2cc3cc4c(cc3[nH]c2=O)OCO4)c(C)c1,-2.0,36.3,-4.1,-22.6,i
CCc1ccc2[nH]c(=O)c(C(c3nnnn3CCOC)N3CCN(c4ccccc4)CC3)cc2c1 (configuration not stated),-1.0,85.6*,3.6,2.4,i
N#CCCN(C(=O)c1ccc2c(=O)n3c(nc2c1)CCCCC3)c1ccccc1,/,64.0*,/,-0.3,/
COc1cc(C)ccc1S(=O)(=O)NC(=O)C1(C)CCN1C(=O)Cc1ccccc1Cl (configuration not stated),/,/,/,6.5,/
COc1cc2ccccc2cc1C(=O)NC(=S)Nc1cccc(C(=O)O)c1,-0.9,-161.8,-2.0,40.0*,i
Cc1ccc2nc(-c3cc(N)cc(N)c3)oc2c1,13.6*,48.5,17.7,-10.2,i
C=CCN(c1ccccc1)S(=O)(=O)c1cccc(C(=O)N(CC)CC(=O)Nc2c(F)cccc2F)c1,/,14.5,-4.7,-0.3,i
O=S(=O)(Nc1ccc2ccccc2n1)c1ccccc1,/,-4.3,2.3,-2.2,i
O=C(NCc1cccc(Br)c1)c1cc(-c2ccccc2)nn1CC1CC(c2cccc([N+](=O)[O-])c2)=NO1 (configuration not stated),/,/,/,-1.5,/
CC(C)(C)n1nc2c(c1NC(=O)c1cccc(Cl)c1)CS(=O)(=O)C2,/,64.9*,-18.9,7.2,i
CCc1nc(N)nc(N)c1-c1ccc(Cl)cc1,15.4*,13.3,-8.2,11.0,i
CN1/C(=C\C(=O)CSc2nnc(NCc3ccccc3)s2)C(C)(C)c2ccccc21,-1.6,0.3,68.7*,-55.5,+
CCOC(=O)Cc1csc(-n2sc3ccccc3c2=O)n1,-5.2,95.7*,1.2,10.2,i
COc1cccc(N2CCN(Cc3nc4scc(-c5ccccc5)c4c(=O)[nH]3)CC2)c1,-0.9,-2.4,78.6*,-39.7,+
O=C(Nc1ccc(Cl)c(S(=O)(=O)N2CCCCC2)c1)c1ccco1,/,/,/,-12.2,/
CC1(CC(=O)N/N=C/c2ccc(-c3ccc(C(=O)O)cc3)o2)OCCO1,-0.2,18.3,8.0,-2.3,i
O=C(COC(=O)C1CC2C=CC1C2)NCc1ccco1 (configuration not stated),-1.4,-3.5,93.4*,-1.1,+
Cc1ccc(C(=O)N/C(=C/c2ccco2)C(=O)O)cc1,-3.5,4.1,87.1*,15.2,+
CCCCC(=O)Nc1nn(CC(C)C)c2nc3ccccc3cc12,3.4,-11.1,2.5,14.7,i
Cc1nnc(NC(=O)c2cc3ccccc3o2)s1,/,41.6,3.4,0.3,i
CN(C)c1cc2c3ccccc3n(C)c2cc1N,/,/,/,64.5*,/
O=[N+]([O-])c1c(NCCCO)cc(Sc2nc3ccccc3s2)c2nonc12,-10.2,-99.8,4.9,22.9,i
CCCCN1C(=O)C(=O)N(CC(=O)Nc2sc(CC)cc2C(=O)OCC)C1=O,/,/,/,-9.7,/
SMILES,HMGR II inh,PHOSPHO1 inh,eIF4H inh,PABP1 MLLE inh,PABP polyA inh
Cc1cc(N=NC(=O)c2ccccc2O)c2ccccc2c1O,5.6,69.5*,22.9,14.7,i
CC(Oc1cccnc1[N+](=O)[O-])C(=O)Nc1ccc(Cl)cn1 (configuration not stated),/,/,/,6.4,/
CCCc1cc(C(=O)NNC(=S)NCC2CCCO2)cs1 (configuration not stated),-1.7,38.7,3.8,-20.0,i
CSc1ccc(Cl)c(C(=O)NNC(=O)c2csc(N3CCOCC3)n2)c1,/,/,/,1.9,/
CC(C)c1nnc(SCC(=O)NCCC2=CCCCC2)n1N,2.4,92.2*,6.0,42.1*,i
O=C(COC(=O)CCOc1ccccc1)NCc1ccco1,-3.5,5.7,93.6*,-8.4,+
COCCCn1c(=O)/c(=C/c2ccccc2OC(F)F)s/c1=C(\C#N)C(=O)NCCOC,/,/,/,-57.9,/
CCOC(=O)c1sc(NC(=O)CN2CC(C)OC(C)C2)nc1C (configuration not stated),/,-21.4,-5.7,-12.7,i
Cc1cscc1-c1nc(NCC2CC2)nc2ccsc12,/,/,/,-4.9,/
CCOc1ccc(NC(=O)NC2(C(=O)NCc3ccco3)CCCCC2)cc1,/,30.4,5.3,3.6,i
CCN(CC(=O)Nc1c(F)cccc1F)C(=O)CNC(=O)c1ccc2c(c1)OCO2,/,17.4,42.0,6.0,+
CSC1=NCCN1C(=O)Cc1ccc(F)cc1,-3.1,-9.3,-10.3,-0.5,i
NC(=O)c1sc2nc(N3CCCCC3)c3c(c2c1N)CCCC3,-6.3,67.4*,-4.0,-9.4,i
Oc1c(C(c2ccco2)N2CCOCC2)sc2ncnn12 (configuration not stated),-3.0,90.4*,129.9,8.5,+
Cc1oc(C(=O)O)cc1COc1cccc2cccnc12,0.3,0.9,92.1*,1.7,i
Cc1cccc(CSc2nnc(-c3ccccn3)n2N)c1,2.9,63.4*,-0.2,-0.3,i
Cc1ccc2ncccc2c1NC(=S)NC(=O)c1ccccc1,-0.4,23.6,2.7,41.6*,i
CN1/C(=C\C(=O)CSc2ncn[nH]2)C(C)(C)c2ccccc21,-4.8,0.6,0.6,8.8,i
NC(=S)N/N=C/c1c(O)ccc2ccccc12,/,-1.5,3.7,47.4*,i
CSc1nc(SCc2ccccc2)[nH]c(=O)n1,/,/,/,-0.6,/
Cc1ccc(S(=O)(=O)NNc2ccccc2)c(C)c1,-1.1,75.9*,-9.1,24.2,i
Cn1c(N)c(C#N)c2c(c1=S)CSC(C)(C)C2,-2.6,91.4*,?,34.6,?
COc1ccc(S(N)(=O)=O)cc1C(=O)NCCCN1CCN(c2cccc(Cl)c2)CC1,-3.4,66.1*,-12.5,-2.0,i
CCOC(=O)N1CCC(N(CCN(C)C)C(=S)Nc2ccc(Oc3ccccc3)cc2)CC1,0.1,32.0,-2.0,-5.3,i
CC[N+](C)(CC)CCOC(=O)C(O)(c1ccccc1)C1CCCCC1 (configuration not stated),-2.7,-3.8,-8.7,2.8,i
SMILES,HMGR II inh,PHOSPHO1 inh,eIF4H inh,PABP1 MLLE inh,PABP polyA inh
COc1ccc(NC(=O)/C(C#N)=C\c2ccc(Br)o2)cc1,/,19.9,80.1*,-9.1,+
COc1ccc2nc(NC(=O)CSc3nc(C)cc(=O)[nH]3)sc2c1,-2.4,73.6*,-11.7,-36.6,i
Cc1ccc(-c2sc(C(=O)NN)c(C)c2C#N)cc1,/,-9.9,-2.6,-13.6,i
CN1CC=C2C(C#N)=C(N)C(C#N)(C#N)[C@H](c3cccc(Cl)c3)C2C1 (some centres not stated),-1.9,12.4,?,86.8,?
Oc1c(Cl)cc(Cl)c2cccnc12,-2.3,1.8,18.8,10.5,i
CCSC1=C(C#N)C(c2ccc3c(c2)OCO3)C2=C(CCCC2=O)N1 (configuration not stated),-4.5,5.7,-5.6,0.0,i
COc1ccc(OC)c(Nc2nc(-c3sc(N)nc3C)cs2)c1,-5.3,52.7,36.6,-31.4,i
Cc1c(NC(=O)CC(C)C)c(=O)n(-c2ccccc2)n1C,-5.0,14.1,-1.4,0.7,+
CC(=O)Nc1ccc2nc(-c3ccco3)[nH]c2c1,4.5,16.2,15.4,8.1,i
